AmpC detergent – qHTS Inhibitors of AmpC Beta-Lactamase (assay with detergent) | P00811 | AmpC hydrolysis of nitrocefin, absorbance 480 nm, 0.01% Triton | Potency, µM (series often up to 114 µM), actives largely listed as inhibitors | actives 0.041% (n = 370,000); further: nearly all actives have a fitted effect of over 25% in size
Target sequence (P00811 whole entry, looked up): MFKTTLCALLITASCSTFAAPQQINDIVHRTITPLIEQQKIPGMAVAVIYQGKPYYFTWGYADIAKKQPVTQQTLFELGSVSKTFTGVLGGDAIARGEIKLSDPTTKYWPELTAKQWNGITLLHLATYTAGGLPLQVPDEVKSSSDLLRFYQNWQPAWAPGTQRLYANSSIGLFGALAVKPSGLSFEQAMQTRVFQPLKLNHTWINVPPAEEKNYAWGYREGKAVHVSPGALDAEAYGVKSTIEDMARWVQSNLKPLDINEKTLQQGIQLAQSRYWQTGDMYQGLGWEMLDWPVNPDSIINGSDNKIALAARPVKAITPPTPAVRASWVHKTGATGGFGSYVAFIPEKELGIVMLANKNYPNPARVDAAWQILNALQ
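20 mM phosphate pH 7.0 + 0.01% (detergent screen) or 0.0001% Triton X-100; 5.3 nM AmpC reagent; cpd preinc 15 min RT; nitrocefin (800 uM stock) to start; A480 q20 s × 4 min; Activity was normalised to no-enzyme and no-compound control wells.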
AmpC no deterg – qHTS Inhibitors of AmpC Beta-Lactamase (assay without detergent) | P00811 | AmpC nitrocefin hydrolysis, absorbance 480 nm, 0.0001% Triton | Potency, µM (top dose mostly 57.1 µM), actives largely listed as inhibitors | actives 0.52% (n = 330,000); further: nearly all actives have a fitted effect of over 20% in size
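AmpC (5.3 nM in the dispensed reagent) in 20 mM phosphate pH 7.0 with 0.01% (detergent screen) or 0.0001% Triton X-100 was preincubated with compounds for 15 min at room temperature. Nitrocefin was then added from an 800 uM solution, and hydrolysis was followed at 480 nm.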
Giardia FBPA inh – qHTS Assay for Inhibitors of Fructose-1,6-bisphosphate Aldolase from Giardia Lamblia; Potency, µM (doses to about 59.6 µM), usual class: inhibitors; A8B2U2; actives 0.71% (n = 290,000); purified Giardia FBPA; AID 2451, 2010; further: nearly all actives have a fitted effect of over 55% in size
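Giardia FBPA (40 nM reagent) was preincubated 10 min at RT with compound (up to 57.5 uM final), then substrate plus GAPDH/TPI/NAD/arsenate coupling system with diaphorase/resazurin was added; resorufin fluorescence (525/598 nm) was read after 20 min.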
RE007 growth inh – qHTS Assay for Inhibitors of the HIV-1 protein Vpr. S. pombe RE007 Vpr strain, BacTiter-Glo ATP luminescence, 24 h. Potency, µM (top dose mostly 92.2 µM), hits mostly inhibitors. actives 0.21% (n = 360,000). AID 651644, 2012; active means well fitted falling curve with a large enough effect; inconclusive means small, poorly fitted or top-dose-only effect; inactive means no such curve, though single readings can be large or run the other way; further: nearly all actives have a fitted effect of over 50% in size
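Fission yeast strain RE007, carrying one chromosomally integrated HIV-1 vpr copy, was seeded at OD 0.01 in PMG+AL medium with 23 nL pinned compound. After 24 h at 30 °C and 99% humidity, viability was read by BacTiter-Glo luminescence.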
Sm TGR block – qHTS Assay for the Inhibitors of Schistosoma Mansoni Peroxiredoxins. purified TGR, DTNB reduction, TNB absorbance 405 nm. Potency, µM (series often up to 114 µM), hits mostly inhibitors. actives 3% (n = 360,000); further: nearly all actives have a fitted effect of over 60% in size
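TGR 20 nM + NADPH 100 uM (dispensed conc.), cpd preinc 15 min RT; start with NADPH (500 uM addition) then DTNB (15 mM addition). Kinetic TNB absorbance, 405 nm filter. Four-parameter Hill fit across titration.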
Large screens that a line does not name were inactive; ! = not confirmed by another sample. An excerpt weighted towards active compounds, which were near 3.4% of everything screened. Unless noted, the call rests on the fitted dose curve; in most records, active means well fitted curve in the direction sought with a large enough effect; inconclusive means small, poorly fitted or top-dose-only effect, or another doubt; inactive means no such curve, though single readings can be large; an effect the other way counts as inactive or inconclusive.

CN(C)c1ccc(/C=C2\C(=O)NC(=O)N(CCc3ccc(F)cc3)C2=O)cc1	Sm TGR block 4µM
CCOC(=O)c1c(NC(=O)CCc2ccc(CC)o2)sc(C)c1C	none
COCCN(C(=O)CCCc1nc2ccccc2s1)c1c(N)n(CC(C)C)c(=O)[nH]c1=O	none (no result: Giardia FBPA inh)
COc1ccccc1COCC(O)CNCC1(N2CCCCC2)CCCCC1 (centres undefined)	AmpC no deterg 0.141µM
CC(C)CCn1c(=O)c2ccccc2n2c(COC(=O)c3ccc(S(=O)(=O)N(C)C)cc3)nnc12	none (no result: RE007 growth inh)
COc1ccc(Cl)cc1NC(=O)CN(C)CC(=O)N(CC(C)C)c1c(N)n(CC(C)C)c(=O)[nH]c1=O	none (no result: AmpC detergent, Giardia FBPA inh, Sm TGR block)
O=[N+]([O-])c1ccc(S(=O)(=O)c2cccc(C(F)(F)F)c2)nc1	RE007 growth inh 40µM (no result: AmpC detergent, AmpC no deterg, Giardia FBPA inh, Sm TGR block)
CCn1c(=NC(=O)c2ccco2)sc2cccc(F)c21	AmpC detergent inconclusive, AmpC no deterg 3.55µM
Cc1ccc(-c2ccc(C(=O)NCCCNC(=O)c3cnccn3)o2)cc1Cl	Sm TGR block 32µM
COc1cc(/C=c2\sc3nc(=O)c(-c4ccccc4)nn3c2=O)ccc1OCCC(C)C	none
CCOC(=O)c1cc2occc2n1CC(=O)N1CCCc2ccccc21	Sm TGR block 8.9µM
Cc1c(Cl)cccc1NC(=O)C1C2C=CC(C2)C1C(=O)O (centres undefined)	AmpC detergent inconclusive
CCOc1cc(NS(=O)(=O)c2ccccc2)c(OCC)cc1NC(=O)c1ccco1	Giardia FBPA inh inconclusive, Sm TGR block 32µM
CNC(=O)c1c(NC(=O)C(C)C)sc2c1CCC2	Sm TGR block 45µM
C=CCOc1c(/C=N\NC(N)=O)cccc1OC	none
N#CCc1ccc(C(=O)c2ccccc2F)s1	AmpC no deterg 0.79µM
COc1cc(NC(=S)NC2CC(C)(C)NC(C)(C)C2)cc(OC)c1	none
Cc1sc(NC(=O)CCl)c(C(=O)c2ccccc2)c1C	Sm TGR block 7.94µM
CCOC(=O)C1=NN(C(C)=O)C2(CC(=O)N(c3cc(C)cc(C)c3)C2=O)C1 (centres undefined)	AmpC detergent inconclusive
COc1cccc(NC(=O)CCS(=O)(=O)c2ccc3c(c2)oc(=O)n3C)c1	none (no result: Giardia FBPA inh)
COc1cc(C(=O)NC(=S)Nc2ccccc2N2CCOCC2)cc(OC)c1OC	AmpC no deterg 15.8µM, Sm TGR block 25.1µM (no result: Giardia FBPA inh)
CNC(CC(=O)c1ccc([N+](=O)[O-])cc1)C(Cl)(Cl)Cl (centres undefined)	RE007 growth inh 13µM, Sm TGR block 0.45µM
COc1ccc(C(NC(=O)N2CC(C)OC(C)C2)C(Cl)(Cl)Cl)cc1F (centres undefined)	none
O=C(c1cc(-c2ccco2)on1)N1CCN(c2ccccc2)CC1	AmpC no deterg 3.16µM
COc1ccc(C2C=C(c3ccccc3)Nc3nc(NC(C)=O)nn32)cc1 (centres undefined)	Sm TGR block 20µM! (no result: RE007 growth inh)
Cc1cccn2cc(CCNS(=O)(=O)c3cccc([N+](=O)[O-])c3)nc12	none
N=c1sccn1CC(=O)Nc1ccc(S(N)(=O)=O)cc1	Sm TGR block 45µM
O=C(NCc1ccccn1)C(=O)NCC1OCCN1C(=O)c1ccc(Cl)cc1 (centres undefined)	none (no result: AmpC detergent, AmpC no deterg, Giardia FBPA inh, Sm TGR block)
CC(NC(=O)c1ccc(CS(=O)(=O)Cc2ccccc2F)o1)c1ccc2c(c1)OCCO2 (centres undefined)	Sm TGR block 35.5µM
COc1ccc(S(=O)(=O)N2CCOCC2)cc1NC(=O)COC(=O)C1CC1C (centres undefined)	none (no result: Giardia FBPA inh)
COc1ccc(C2=NN(C(=S)Nc3ccccc3)C(c3ccccc3)C2)cc1 (centres undefined)	AmpC no deterg 25µM
CC1CCCCN1Cc1c(O)ccc2c(=O)c(-c3ccc(Cl)cc3)coc12 (centres undefined)	AmpC detergent inconclusive

Source: PubChem
